{"source": "PubChem BioAssay (NCI)", "note": "The panel holds about 83,000 compounds, 20% with a hit somewhere; the sample as a whole holds those more often.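 Values shown are percent growth following 48 h exposure of cells in 96-well plates to a single concentration of compound; below 10 was considered active.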 A number with no mark means an inactive call. Activity calls are given as the source filed them.", "data": [{"test_system": "MDA-MB-468 breast", "test": "NCI-60 one-dose screen, 48 h (100 = growth as untreated, 0 = no growth, -100 = all killed)", "conditions": "10 µM unless noted", "values": [{"smiles": "C#Cc1cccc(NC(=O)C2CCCN(C(=O)CCl)C2)c1", "note": "(stereo not given)", "growth": "66.3% [8.25 µM]"}, {"smiles": "Cc1ccccc1C(=O)c1ccccc1C(=O)O", "growth": "108%"}, {"smiles": "Clc1cc(Cl)cc(Nc2ccc3c(OCCCN4CCOCC4)cccc3n2)c1", "growth": "20.6%"}, {"smiles": "CCOC(=O)c1c(N)c(C#N)cn1Cc1ccc(Cl)cc1Cl", "growth": "45.2%"}, {"smiles": "Cc1ccc(C(O)C2=CC(=O)c3ccccc3C2=O)cc1", "note": "(stereo not given)", "growth": "96.5%"}, {"smiles": "COC(=O)[C@@H]1[C@H]2C[C@H]3c4[nH]c5cc(OC)ccc5c4CCN3C[C@@H]2C[C@H](OC(=O)/C=C/c2ccnc(OC)c2)[C@H]1OC", "growth": "76.9%"}, {"smiles": "O=C(NC(=S)Nc1ccccn1)c1ccccc1", "growth": "45.1%"}, {"smiles": "Nc1ccc(C2=Nc3cccc4cccc(c34)S2)cc1", "growth": "0.26% (active)"}, {"smiles": "CN1CCC[C@]2(C)[C@H]3CC[C@@H]4[C@@H]5[C@H]6OC[C@@]5(CCC6(C)C)CC[C@@]4(C)[C@]3(C)CC[C@H]2C1(C)C", "growth": "82%"}, {"smiles": "Cc1nc2ccccc2c(/C=C/c2ccc(C(F)(F)F)cc2)c1C(=O)/C=C/c1ccccc1", "growth": "-51% (active)"}, {"smiles": "Cn1ccnc1C(=O)/C=C/c1ccc(C(=O)Nc2ccccc2F)cc1", "growth": "22.3%"}, {"smiles": "CCN1C(=O)N(CC)C2Nn3c(s/c(=C4\\C(=O)N(C(C)C)c5ccccc54)c3=O)=NC21", "note": "(stereo not given)", "growth": "9.33% (active)"}, {"smiles": "NNCCc1ccc(NC(=O)CCCc2ccc(/C=C/C(=O)NO)cc2)cc1", "growth": "18%"}, {"smiles": "COc1cc2oc(-c3cccc(NC(=O)c4cccc([N+](=O)[O-])c4)c3)cc(=O)c2c(OC)c1OC", "growth": "-1.02% (active)"}, {"smiles": "CCCCCC(=O)O[C@]1(C(C)=O)CCC2C3CCC4=CC(=O)CC[C@]4(C)C3CC[C@@]21C", "note": "(stereo not given in full)", "growth": "-2.63% (active)"}, {"smiles": "CC(C)=CC[C@@H]1CC2(CC=C(C)C)C(=O)C(OC3(C(=O)c4ccccc4)C(=O)C4(CC=C(C)C)C[C@@H](CC=C(C)C)C(C)(C)C(CC=C(C)C)(C4=O)C3=O)(C(=O)c3ccccc3)C(=O)C(CC=C(C)C)(C2=O)C1(C)C", "note": "(stereo not given in full)", "growth": "-6.87% (active)"}, {"smiles": "CC(=O)Nc1nc(C)c(-c2csc(Nc3ccccc3)n2)s1", "growth": "4.66% (active)"}, {"smiles": "CSc1ncc(C)c(Nc2ccc(Cl)cc2)n1", "growth": "129%"}, {"smiles": "FC(F)(F)c1cccc(Nc2nc(-c3ccccc3)nc3ncccc23)c1", "growth": "-21.7% (active)"}, {"smiles": "O=[N+]([O-])c1ccc(C(c2ccccc2)c2ccccc2)cc1", "growth": "101%"}, {"smiles": "CN1CCC[C@@H]1CCO[C@](C)(c1ccccc1)c1ccc(Cl)cc1", "growth": "-10.5% (active)"}, {"smiles": "Cc1ccc2c(c1)C(=O)/C(=C/c1cccc(F)c1)S2", "growth": "84.7%"}, {"smiles": "NC(N)=Nc1ccc(Oc2cccc(NC(N)=Nc3ccc(Cl)c(C(F)(F)F)c3)c2)cc1", "growth": "10.1%"}, {"smiles": "CCn1c(SC)nnc1-c1cc2c([nH]c3ccccc32)c(-c2cccc(O)c2)n1", "growth": "-12.6% (active)"}, {"smiles": "Cc1ccc(S(=O)(=O)NC(=O)n2cc(-c3ccncc3)c(-c3ccc(Cl)c(O)c3)n2)cc1", "growth": "101%"}, {"smiles": "C1CCc2onc(-c3noc4c3CCCCC4)c2CC1", "growth": "108%"}, {"smiles": "O=C(NC1CCCCC1)C(c1cccs1)N(CCc1ccccc1)C(=O)c1ccco1", "note": "(stereo not given)", "growth": "94.1%"}, {"smiles": "CC(COC(=O)c1ccccc1)N1CC2CCC(C1)O2", "note": "(stereo not given)", "growth": "103%"}, {"smiles": "CC(c1ccccc1)C(C(=O)c1ccccc1)c1ccccc1", "note": "(stereo not given)", "growth": "81.5%"}, {"smiles": "CC(C)C1C2=C(NCCN1C(=O)Cc1ccccc1)C(C)(C)N(Cc1ccccc1)C2=O", "note": "(stereo not given)", "growth": "95.5%"}, {"smiles": "COc1cccc(-c2nn(-c3ccccc3)cc2-c2ccnc(NCCCN)c2)c1", "growth": "17.4%"}, {"smiles": "NC(=S)NS(=O)(=O)c1ccc(N)cc1", "growth": "96.5%"}, {"smiles": "COc1cccc(/C=C(/C)c2ccc3cccc(OC)c3[o+]2)c1O", "growth": "95.9%"}, {"smiles": "CCN(CC)c1cn(-c2ccc(S(N)(=O)=O)cc2)nn1", "growth": "91.9%"}, {"smiles": "CCOC(=O)c1c(SC)nn(-c2cc(=O)[nH]c3ccc(Br)cc23)c1N", "growth": "115%"}, {"smiles": "COc1ccc2[nH]cc(C3(c4c[nH]c5ccc(OC)cc45)C(=O)Nc4ccc(F)cc43)c2c1", "growth": "96.9%"}, {"smiles": "COc1cc2c3c(n(CCCN4CCCC4)c(=O)c2cc1OC)-c1cc2c(cc1C3=O)OCO2", "growth": "84.1%"}, {"smiles": "O=C(c1ccc(F)c(F)c1Nc1ccc(I)cc1F)N1CC(O)([C@@H]2CCCCN2)C1", "growth": "25.2%"}, {"smiles": "CC1CC(C)/C(=N/NC(N)=O)C(C(O)CC2CCC(=O)NC2=O)C1", "note": "(stereo not given)", "growth": "46.9%"}, {"smiles": "O=C1c2c(c3c4ccccc4[nH]c3c3ccc4ccccc4c23)C(=O)N1CCN1CCNCC1", "growth": "76.5%"}]}]}
